Data taken from publication PMC8384837, “Expanding the binding specificity for RNA recognition by a PUF domain”.
Positions count from the first letter of the chain named.

Key:
Test in all cases: yeast three-hybrid, YBZ-1, SC-Leu-His + 0.5 mM 3-AT, 4 days
Details in all cases: tags: N-Gal4 AD-HA kept; label: inside an RPR1-promoter hybrid RNA with tandem MS2 sites; ssRNA
PUM1 PUF domain R6-AFR = target: T1, PUM1 PUF domain R6-AFR (Homo sapiens, UniProt Q14671 828-1176, N1043A;Y1044F;Q1047R)
T1 sequence: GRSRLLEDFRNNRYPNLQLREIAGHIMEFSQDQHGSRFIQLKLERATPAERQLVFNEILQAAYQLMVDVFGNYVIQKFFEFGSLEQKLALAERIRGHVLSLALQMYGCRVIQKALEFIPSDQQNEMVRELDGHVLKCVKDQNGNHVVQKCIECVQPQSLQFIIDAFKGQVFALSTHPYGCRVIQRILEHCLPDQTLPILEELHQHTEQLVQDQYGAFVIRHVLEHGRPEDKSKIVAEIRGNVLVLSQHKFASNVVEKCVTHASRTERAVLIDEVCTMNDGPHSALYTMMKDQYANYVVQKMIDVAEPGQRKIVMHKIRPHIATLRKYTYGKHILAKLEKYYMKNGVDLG
Method in brief: (§1)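 Each repeat of the Pumilio-1 PUF domain was randomized at its three base-contacting residues, and these libraries were co-expressed from a centromeric plasmid with matching RNA elements in strain YBZ-1. After four days on SC-Leu (input) or SC-Leu-His + 0.5 mM 3-AT (selection), the repeat regions were PCR-amplified and Illumina-sequenced. The interaction score compares variant frequency between input and selection as a log change, computed in log2 with a pseudocount of 1 for absent variants.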

PUM1 PUF domain R1-KTY = PUM1 PUF domain R1-KTY (Homo sapiens, UniProt Q14671 828-1176, S863K;R864T;Q867Y)
Method in brief: as §1

PUM1 PUF domain R4-DHV = PUM1 PUF domain R4-DHV (Homo sapiens, UniProt Q14671 828-1176, N971D;Q975V)
Method in brief: as §1

PUM1 PUF domain R7-KWN = PUM1 PUF domain R7-KWN (Homo sapiens, UniProt Q14671 828-1176, S1079K;N1080W;E1083N)
Method in brief: as §1

PUM1 PUF domain R5-NAI = PUM1 PUF domain R5-NAI (Homo sapiens, UniProt Q14671 828-1176, C1007N;R1008A;Q1011I)
Method in brief: as §1

PUM1 PUF domain R5-TRY = PUM1 PUF domain R5-TRY (Homo sapiens, UniProt Q14671 828-1176, C1007T;Q1011Y)
Method in brief: as §1

PUM1 PUF domain R3-PFY = PUM1 PUF domain R3-PFY (Homo sapiens, UniProt Q14671 828-1176, C935P;R936F;Q939Y)
Method in brief: as §1

PUM1 PUF domain R4-TRG = PUM1 PUF domain R4-TRG (Homo sapiens, UniProt Q14671 828-1176, N971T;H972R;Q975G)
Method in brief: as §1

PUM1 PUF domain R6-GYK = target: T2, PUM1 PUF domain R6-GYK (Homo sapiens, UniProt Q14671 828-1176, N1043G;Q1047K)
T2 sequence: T1 sequence with A216G, F217Y, R220K
Method in brief: as §1

PUM1 PUF domain R6-NFL = target: T3, PUM1 PUF domain R6-NFL (Homo sapiens, UniProt Q14671 828-1176, Y1044F;Q1047L)
T3 sequence: T1 sequence with A216N, R220L
Method in brief: as §1

GGCUAGAACUAGUGGAUCCCCCGGCGCCCGGCGGCUCGAGCCCGGGUAAGUGCAAAUAGUCUGCAUGCCGCCGGGCGCCAUGCCUGCAGGUCGACUCUAGAAAACAUG
binding signal (PUM1 PUF domain R6-AFR): 4.86 log2 enrichment (interaction score)

GGCUAGAACUAGUGGAUCCCCCGGCGCCCGGCGGCUCGAGCCCGGGUAAGUGUAAAUUGUCUGCAUGCCGCCGGGCGCCAUGCCUGCAGGUCGACUCUAGAAAACAUG
binding signal (PUM1 PUF domain R1-KTY): 3.93 log2 enrichment (interaction score)

GGCUAGAACUAGUGGAUCCCCCGGCGCCCGGCGGCUCGAGCCCGGGUAAGUGUAUAUAGUCUGCAUGCCGCCGGGCGCCAUGCCUGCAGGUCGACUCUAGAAAACAUG
binding signal (PUM1 PUF domain R4-DHV): 6.27 log2 enrichment (interaction score)

GGCUAGAACUAGUGGAUCCCCCGGCGCCCGGCGGCUCGAGCCCGGGUAAGUCUAAAUAGUCUGCAUGCCGCCGGGCGCCAUGCCUGCAGGUCGACUCUAGAAAACAUG
binding signal (PUM1 PUF domain R7-KWN): 5.98 log2 enrichment (interaction score)

GGCUAGAACUAGUGGAUCCCCCGGCGCCCGGCGGCUCGAGCCCGGGUAAGUGUACAUAGUCUGCAUGCCGCCGGGCGCCAUGCCUGCAGGUCGACUCUAGAAAACAUG
binding signal (PUM1 PUF domain R4-DHV): 5.75 log2 enrichment (interaction score)

GGCUAGAACUAGUGGAUCCCCCGGCGCCCGGCGGCUCGAGCCCGGGUAAGUGUUAAUAGUCUGCAUGCCGCCGGGCGCCAUGCCUGCAGGUCGACUCUAGAAAACAUG
binding signal (PUM1 PUF domain R5-NAI): 3.43 log2 enrichment (interaction score)

GGCUAGAACUAGUGGAUCCCCCGGCGCCCGGCGGCUCGAGCCCGGGUAAGUGUAAAUAGUCUGCAUGCCGCCGGGCGCCAUGCCUGCAGGUCGACUCUAGAAAACAUG
binding signal (PUM1 PUF domain R5-TRY): 4.49 log2 enrichment (interaction score)
binding signal (PUM1 PUF domain R3-PFY): 4.24 log2 enrichment (interaction score)
binding signal (PUM1 PUF domain R6-AFR): 4.43 log2 enrichment (interaction score)
binding signal (PUM1 PUF domain R4-TRG): 5.35 log2 enrichment (interaction score)
binding signal (PUM1 PUF domain R6-GYK): 2.87 log2 enrichment (interaction score)
binding signal (PUM1 PUF domain R6-NFL): 5.25 log2 enrichment (interaction score)
